ABHD5-PLIN5 inh: ABHD5-PLIN5 interaction inhibitors, primary screen, cell lysate, split luciferase complementation, luminescence; Perilipin-5 (Homo sapiens) + 1-acylglycerol-3-phosphate O-acyltransferase ABHD5 (Homo …; Split G. princeps luciferase complementation, 4 h; inhibition, % at 4 µM; 0.78% of 360,000 active; AID 602281, 2012;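 active means inhibition above the mean inhibition across every tested compound plus 3 SD, cut at about 22% in these data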;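 further: 0% = DMSO only wells and the 100% control is not disclosed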
Target sequence (Q00G26 whole entry, looked up): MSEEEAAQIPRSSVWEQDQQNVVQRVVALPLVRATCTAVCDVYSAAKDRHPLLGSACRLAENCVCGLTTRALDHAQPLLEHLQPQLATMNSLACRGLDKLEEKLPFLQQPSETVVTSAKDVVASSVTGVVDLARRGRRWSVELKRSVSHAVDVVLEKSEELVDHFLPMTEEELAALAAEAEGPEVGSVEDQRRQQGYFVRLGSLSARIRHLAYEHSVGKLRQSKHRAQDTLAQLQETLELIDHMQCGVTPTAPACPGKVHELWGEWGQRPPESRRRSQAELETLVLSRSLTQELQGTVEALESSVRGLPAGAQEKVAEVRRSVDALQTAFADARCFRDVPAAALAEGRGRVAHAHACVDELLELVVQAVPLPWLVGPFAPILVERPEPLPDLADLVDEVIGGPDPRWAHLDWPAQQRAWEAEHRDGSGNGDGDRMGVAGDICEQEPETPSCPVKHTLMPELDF
Target sequence (Q8WTS1 whole entry, looked up): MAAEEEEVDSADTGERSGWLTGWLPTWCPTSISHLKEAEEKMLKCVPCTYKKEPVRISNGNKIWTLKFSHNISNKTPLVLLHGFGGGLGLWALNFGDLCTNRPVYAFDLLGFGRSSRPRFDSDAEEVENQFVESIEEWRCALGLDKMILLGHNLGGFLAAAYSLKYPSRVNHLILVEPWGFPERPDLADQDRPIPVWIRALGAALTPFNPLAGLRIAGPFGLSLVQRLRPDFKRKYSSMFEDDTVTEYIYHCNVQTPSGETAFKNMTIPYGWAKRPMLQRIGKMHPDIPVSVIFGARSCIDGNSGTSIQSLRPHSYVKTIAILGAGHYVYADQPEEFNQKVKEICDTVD
KKLEB tox: cytotoxicity in KKLEB CF airway cells, primary screen, cytotoxicity control for CF NF-kB inhibitor project, cell-based, uHTS, fluorescence assay plates; KKLEB CF airway cells viability, ATPlite luminescence, overnight; hits give low values; cells stimulated with P. aeruginosa culture filtrate; 0.36% of 360,000 active; activity change (cytotoxicity), % at 5 µM;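 active means corrected activity change at or below -50% at 5 µM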
Peg3 prom inh-1: Peg3 promoter-driven luciferase inhibitors, primary screen, cell-based, HeLa, luciferase luminescence; HeLa PEG-Prom luciferase reporter, overnight; inhibition, % at 20 µM; 1.7% of 360,000 active; AID 588405, 2011;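 active means inhibition of at least 50% at 20 µM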
CF NFkB inh: inhibitors of PAF-induced NF-kB signaling, primary screen, cell-based, GFP fluorescence, uHTS; KKLEB NF-kB-GFP reporter, GFP fluorescence overnight; inhibition, % at 5 µM; 0.86% of 360,000 active; AID 588850, 2011;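 active means at least 50% inhibition at 5 µM, scaled per plate between neutral and stimulator controls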;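 further: PAF is a Pseudomonas aeruginosa culture filtrate used as stimulus; plate controls were PAF-stimulated DMSO wells for no effect and unstimulated DMSO wells for full effect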
HIF-2a inh: HIF-2a reporter inhibitors, primary screen, luminescence, 786-0 RCC cells. 786-0 RCC cells HIF-2a reporter, luciferase luminescence, overnight. 0.72% of 360,000 active. inhibition, % at 18.8 µM. AID 624352, 2012;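 active means inhibition of the luminescence signal of 40% or more relative to plate controls, in a single-dose primary screen at 18.75 µM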
Mdm2-MdmX inh: inhibitors of human Mdm2-MdmX association, primary screen, cell-based, luminescence, split luciferase, SaOS-2, uHTS. Protein Mdm4 (Homo sapiens) + E3 ubiquitin-protein ligase Mdm2 (Homo sapiens), …. SaOS-2 split-luciferase Mdm2/MdmX complementation. inhibition, % at 8 µM. 3% of 330,000 active. AID 485346, 2010;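 active means inhibition of at least 50% at 8 µM in the primary screen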
Mdm2 MdmX conf: Mdm2-MdmX complex disruptors, retested hits, confirmation, luminescence, single concentration; shares compounds with Mdm2-MdmX inh; AID 489028, 2010; inhibition, % at 8 µM; 55% of 10,000 active; Mdm2-MdmX binding, luminescent assay; in the data active means inhibition above about 40%
Full FLuc ctr: full-length luciferase signal inhibition, confirmation, counter-screen for Mdm2/MdmX interaction inhibitor project, cell-based, single concentration, SaOS-2; shares compounds with Mdm2-MdmX inh; SaOS-2 full-length luciferase counterscreen, luminescence; inhibition, % at 8 µM; 77% of 6,200 active; AID 504607, 2011;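 active means mean inhibition at 8 µM reaching about 37%, which flags the compound as non-specific, limit read from the data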;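 further: p53-null SaOS-2 cells with luciferase driven by a doxycycline-inducible promoter; compound on cells about two nights before reading with doxycycline added after day one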
Peg3 prom inh-2: Peg3 promoter reporter inhibitors, retest, confirmation, cell-based, HeLa, luciferase reporter, single concentration; inhibition, % at 20 µM; 84% of 1,300 active; HeLa PEG-Prom luciferase reporter, luminescence, overnight; AID 602417, 2012; shares compounds with Peg3 prom inh-1;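 active means at 20 µM dose, 40% or more inhibition averaged across four replicates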
An asterisk follows results filed as active; . = no result given. Compounds with a hit are over-represented: about 4.6% of the library has one in this group of screens.

SMILES | ABHD5-PLIN5 inh | KKLEB tox | Peg3 prom inh-1 | CF NFkB inh | HIF-2a inh | Mdm2-MdmX inh | Mdm2 MdmX conf | Full FLuc ctr | Peg3 prom inh-2
O=C(Nc1ccc(Cl)c(Cl)c1)Nc1nnc(CC2=CCCCC2)s1 | -1.2 | -12.2 | 23.7 | 36.2 | 10.2 | 88.6* | 27.2 | . | .
O=C(/C=C/c1ccc([N+](=O)[O-])cc1)OCC(=O)N1CCCC1 | -4.2 | -6.1 | -37.8 | -41.9 | -1.9 | 18.3 | . | . | .
O=C(CNC(=O)CNC(=O)c1ccc(Cl)cc1Cl)NCc1cccc(Cl)c1 | 14.1 | 1.0 | 13.1 | 10.2 | 4.2 | 13.2 | . | . | .
N=c1c(C(=O)NCC2CCCO2)cc2c(=O)n3ccccc3nc2n1Cc1ccco1 (configuration not stated) | 8.7 | -9.0 | 3.4 | 3.0 | 9.8 | 24.1 | . | . | .
COc1ccc(NC(=O)Nc2cc(C)ccn2)cc1 | -0.6 | -7.9 | -144.9 | -2.2 | -89.0 | . | . | . | .
COc1ccc(-c2ccc3oc(-c4ccc(OC)cc4)c(-c4ccc(OC)cc4)c3c2)cc1 | 0.8 | 10.2 | 13.0 | -10.3 | 10.8 | 4.4 | . | . | .
COc1ccc2sc(N(CCCN(C)C)C(=O)c3ccc(S(=O)(=O)N4CCCc5ccccc54)cc3)nc2c1 | 11.0 | -15.4 | 84.2* | 5.3 | -49.6 | 80.2* | 44.0* | 63.9* | 95.8*
COc1cc(-c2cc(C(=O)Nc3ccc(C)c(S(=O)(=O)N4CCOCC4)c3)c3ccccc3n2)cc(OC)c1OC | 7.2 | -26.2 | 52.5* | 34.4 | 1.7 | 52.1* | 39.4 | 73.0* | 37.5
O=C(CN1C(=O)NC2(CCCCCCC2)C1=O)Nc1ccc(Cl)cc1 | -7.8 | -4.6 | 4.4 | 4.8 | 12.9 | 16.1 | . | . | .
Cc1cc(C)c2nc(N(CCCN(C)C)C(=O)c3ccc(S(=O)(=O)N4CCCCCC4)cc3)sc2c1 | 14.0 | -15.5 | 79.6* | 11.8 | -26.3 | 79.8* | 49.5* | 70.5* | 99.0*
COc1ccc(CC(=O)N(C)c2ccccc2)cc1S(=O)(=O)N1CCOCC1 | -5.3 | 9.3 | -8.8 | -1.4 | 4.8 | . | . | . | .
CN1CCC(N(C)C(=O)/C=C/c2cn(-c3ccccc3)nc2-c2cccs2)CC1 | 13.6 | -11.3 | 76.8* | 11.0 | 4.1 | 76.3* | 34.8 | 67.0* | 93.5*
CCN(CC)CCCNC(=O)c1cc2c(-c3cccc(OC)c3)nn(C)c2s1 | -1.4 | -6.9 | 3.4 | -44.0 | 2.3 | 23.1 | . | . | .
CC(C)(c1ccccc1)c1ccc(OCC(O)CNC2CCN(Cc3ccccc3)CC2)cc1 (configuration not stated) | 3.9 | -21.7 | 107.4* | 12.3 | 6.1 | 98.7* | 65.7* | 35.2 | 98.8*
Cc1cccc(N/C=C/c2onc(C)c2[N+](=O)[O-])c1 | 0.1 | 7.4 | -181.5 | -5.8 | -225.4 | -74.2 | . | . | .
Cc1ccc(-n2cc(CNCCCn3ccnc3C)c(-c3ccc(F)cc3)n2)cc1 | 17.9 | -18.7 | 111.8* | 24.0 | -5.0 | 73.0* | 29.6 | . | 98.4*
CCOC(=O)N1CCN(S(=O)(=O)c2ccc(C(=O)NNc3nc4c(C)cc(C)cc4s3)cc2)CC1 | -4.6 | -7.1 | 56.0* | -12.0 | 8.1 | 80.2* | 70.5* | 48.4* | 92.4*
CC(C)=C(NC(=O)c1ccccc1)C(=O)Nc1cccc(C)c1 | -2.7 | 18.3 | 6.8 | -31.1 | 10.0 | 4.1 | . | . | .
CN=C1NC(C)(C)C2CCC(C)(CC2)S1 | 0.9 | 14.8 | 0.4 | -6.2 | 9.1 | . | . | . | .
CCOC(=O)Cn1c2ccc(OC)cc2c2nc3ccccc3nc21 | 6.4 | -45.5 | 87.9* | 25.6 | 16.0 | 70.4* | 25.4 | . | 33.2
Cc1cc(C)c2sc(N(CCCN(C)C)C(=O)c3ccc(S(=O)(=O)N(C)C4CCCCC4)cc3)nc2c1 | 17.8 | -14.4 | 106.6* | 42.2 | -9.2 | 97.1* | 48.1* | 79.0* | 98.3*
COc1ccc(C23CC4CC(CC(C4)C2)C3)cc1C(=O)NCCN(C)C | 4.9 | -7.3 | 50.8* | 6.7 | 17.7 | 61.9* | 22.8 | . | 75.3*
Cc1ccc(C(=O)N2[C@@H]3CN(C)C(=O)[C@@]2(Cc2ccccc2)[C@H]2C(=O)N(C)C(=O)[C@@H]32)cc1 | -2.1 | -18.3 | -7.6 | -6.6 | 9.7 | . | . | . | .
Cc1cc(C(=O)CSc2nnc3ccccn23)c(C)n1-c1ccccc1 | -4.1 | 3.2 | 100.9* | -18.4 | 84.3* | 81.6* | 85.9* | 29.6 | 81.4*
O=C(Nc1ccc2c(c1)[C@H]1C[C@@H](CC(=O)N3CCOCC3)O[C@@H](CO)[C@H]1O2)C1CCOCC1 | 5.1 | -11.4 | 9.6 | -12.6 | 9.0 | . | . | . | .
COC(=O)C(C(C)C)N(Cc1cc(OC)cc(OC)c1)S(=O)(=O)CCl (configuration not stated) | -2.2 | -4.0 | 9.8 | -15.3 | 0.2 | -9.5 | . | . | .
CC(C)C[C@H]1CN([C@@H](Cc2ccccc2)CN2CCCC2CN2C(=S)NC[C@@H]2Cc2ccccc2)C(=S)N1CC1CCCCC1 (some centres not stated) | -1.8 | . | . | . | -1.6 | . | . | . | .
COc1cc(NC(=O)c2cccc(C)c2)ccc1NC(=O)c1cc2ccccc2o1 | -1.4 | -33.6 | 59.5* | 43.1 | 12.1 | 66.9* | 36.0 | 80.6* | 50.2*
Cc1cc(OCC(=O)NNC(=O)CCc2ccccc2)ccc1Br | 3.7 | -9.1 | 2.0 | 3.9 | 6.6 | 26.1 | . | . | .
Cc1ccc(-c2nn3c(-c4ccco4)nnc3c3ccccc23)cc1S(=O)(=O)NCC1CCCO1 (configuration not stated) | 3.8 | -5.5 | 55.8* | -112.7 | 5.0 | 53.1* | 39.0 | 68.4* | 31.8
